{"source": "PubChem BioAssay (NCATS)", "note": "Calls of active or inactive are those of the source. Unless noted, calls follow the shape of the dose curve; as a rule, active = well fitted curve in the direction sought with a large enough effect; inconclusive = small, poorly fitted or top-dose-only effect, or another doubt; inactive = no such curve, though single readings can be large; an effect the other way counts as inactive or inconclusive."}
{"biological_target": "Pyruvate kinase PKM (Homo sapiens) (UniProt P14618)", "sequence (P14618 whole entry, looked up)": "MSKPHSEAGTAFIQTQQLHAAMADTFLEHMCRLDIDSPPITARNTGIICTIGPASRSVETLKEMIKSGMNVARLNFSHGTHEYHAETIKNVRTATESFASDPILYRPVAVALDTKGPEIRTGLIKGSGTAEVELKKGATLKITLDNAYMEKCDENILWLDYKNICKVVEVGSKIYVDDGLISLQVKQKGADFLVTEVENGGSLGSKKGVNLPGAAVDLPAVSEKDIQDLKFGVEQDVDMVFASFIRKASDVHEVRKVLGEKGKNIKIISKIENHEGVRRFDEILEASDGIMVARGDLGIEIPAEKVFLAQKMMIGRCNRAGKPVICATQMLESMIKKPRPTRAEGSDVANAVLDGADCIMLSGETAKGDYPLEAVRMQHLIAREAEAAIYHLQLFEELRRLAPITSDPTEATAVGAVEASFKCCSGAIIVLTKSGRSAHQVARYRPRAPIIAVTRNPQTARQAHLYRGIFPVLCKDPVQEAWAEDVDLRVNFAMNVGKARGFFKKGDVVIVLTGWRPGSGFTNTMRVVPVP", "experiment": "qHTS Assay for Activators of Human Muscle Pyruvate Kinase (AID 954; active = well fitted curve in the direction sought with a large enough effect, not every such curve was filed as active)", "conditions": "purified human muscle pyruvate kinase, luciferase-coupled luminescence, 1 h; series mostly up to 57.5 µM", "in_short": "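Human PKM2 activity is measured as ATP generation, detected by luciferase-coupled luminescence. The enzyme (0.1 nM) acts on 0.5 mM PEP and 0.1 mM ADP for 1 h at ambient temperature; data are normalized to uninhibited and full-inhibition wells.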"}
{"smiles": "CCN1C[C@]2(C)CC[C@@H](O)[C@]34[C@@H]5CC6[C@@H](OC)C[C@@](O)([C@H]5[C@@H]6O)[C@@H](C[C@@H]23)[C@H]14", "outcome": "inactive"}
{"smiles": "C=CCN1C[C@@H](C)N([C@H](c2ccc(C(=O)N(CC)CC)cc2)c2cccc(OC)c2)C[C@H]1C", "outcome": "inactive"}
{"smiles": "CCCN1CCc2cccc3c2[C@@H]1Cc1ccc(O)c(O)c1-3", "outcome": "inactive"}
{"smiles": "NC(N)=Nc1ccc2[nH]c3c(c2c1)C[C@]1(O)[C@@H]2Cc4ccc(O)c5c4[C@]1(CCN2CC1CC1)[C@H]3O5", "outcome": "inactive"}
{"smiles": "C[C@H](N[C@@H](C)CCc1ccccc1)[C@H](O)c1ccc(O)cc1", "outcome": "inactive"}
{"smiles": "CCCC[N+]1(C)[C@@H]2CC(OC(=O)[C@@H](CO)c3ccccc3)C[C@H]1[C@H]1O[C@H]12", "note": "(stereo partly drawn)", "outcome": "inactive"}
{"smiles": "CC(C)(C)NC[C@H](O)c1ccccc1Cl", "outcome": "inactive"}
{"biological_target": "Alpha-galactosidase (Coffea arabica) (UniProt Q42656)", "sequence (Q42656 whole entry, looked up)": "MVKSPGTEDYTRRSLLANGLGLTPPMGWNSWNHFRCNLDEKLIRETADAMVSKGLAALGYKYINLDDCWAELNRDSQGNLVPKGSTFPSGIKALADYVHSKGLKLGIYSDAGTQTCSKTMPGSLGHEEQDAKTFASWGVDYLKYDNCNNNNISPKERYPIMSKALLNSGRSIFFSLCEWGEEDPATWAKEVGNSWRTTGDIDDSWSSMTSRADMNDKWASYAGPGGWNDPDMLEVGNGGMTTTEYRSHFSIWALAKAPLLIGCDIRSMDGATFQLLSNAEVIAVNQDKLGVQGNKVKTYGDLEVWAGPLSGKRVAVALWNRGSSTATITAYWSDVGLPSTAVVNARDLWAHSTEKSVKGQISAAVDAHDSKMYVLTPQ", "experiment": "Counterscreen for Glucocerebrosidase Inhibitors: qHTS Assay for Coffee Bean alpha-Galactosidase at pH 4.5 (AID 957)", "conditions": "purified coffee bean alpha-galactosidase, fluorogenic substrate; series mostly up to 76.9 µM", "in_short": "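AC50 values derive from Hill-equation modeling of concentration-response data, normalized to no-enzyme and full-activity controls. The pH 4.5 citrate assay used 2 nM coffee bean enzyme and 80 uM fluorogenic substrate for 20 min.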"}
{"smiles": "CCN1C[C@]2(C)CC[C@@H](O)[C@]34[C@@H]5CC6[C@@H](OC)C[C@@](O)([C@H]5[C@@H]6O)[C@@H](C[C@@H]23)[C@H]14", "outcome": "inactive"}
{"smiles": "C=CCN1C[C@@H](C)N([C@H](c2ccc(C(=O)N(CC)CC)cc2)c2cccc(OC)c2)C[C@H]1C", "outcome": "inactive"}
{"smiles": "CCCN1CCc2cccc3c2[C@@H]1Cc1ccc(O)c(O)c1-3", "outcome": "inactive"}
{"smiles": "NC(N)=Nc1ccc2[nH]c3c(c2c1)C[C@]1(O)[C@@H]2Cc4ccc(O)c5c4[C@]1(CCN2CC1CC1)[C@H]3O5", "outcome": "inactive"}
{"smiles": "C[C@H](N[C@@H](C)CCc1ccccc1)[C@H](O)c1ccc(O)cc1", "outcome": "inactive"}
{"smiles": "CCCC[N+]1(C)[C@@H]2CC(OC(=O)[C@@H](CO)c3ccccc3)C[C@H]1[C@H]1O[C@H]12", "note": "(stereo partly drawn)", "outcome": "inactive"}
{"smiles": "CC(C)(C)NC[C@H](O)c1ccccc1Cl", "outcome": "inactive"}
{"smiles": "C=CCN1CCc2cccc3c2[C@@H]1Cc1ccc(O)c(O)c1-3", "outcome": "inactive"}
{"biological_target": "Alpha-galactosidase A (Homo sapiens) (UniProt P06280)", "sequence (P06280 whole entry, looked up)": "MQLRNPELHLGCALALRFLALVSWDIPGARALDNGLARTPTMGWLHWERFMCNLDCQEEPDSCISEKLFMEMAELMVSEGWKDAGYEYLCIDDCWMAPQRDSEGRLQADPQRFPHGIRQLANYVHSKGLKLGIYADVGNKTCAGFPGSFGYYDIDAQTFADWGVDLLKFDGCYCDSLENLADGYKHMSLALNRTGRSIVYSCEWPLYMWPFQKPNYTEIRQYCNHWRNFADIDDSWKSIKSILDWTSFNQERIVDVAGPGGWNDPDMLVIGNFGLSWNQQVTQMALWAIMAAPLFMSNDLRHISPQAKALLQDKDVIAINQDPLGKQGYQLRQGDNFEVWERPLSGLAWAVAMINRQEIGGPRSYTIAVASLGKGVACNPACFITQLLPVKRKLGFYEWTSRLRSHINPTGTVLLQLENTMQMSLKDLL", "experiment": "Counterscreen for Glucocerebrosidase Inhibitors: qHTS Assay for Human alpha-Galactosidase at pH 4.5 (AID 992)", "conditions": "purified enzyme, fluorogenic substrate; series mostly up to 76.9 µM", "in_short": "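Quantitative HTS: compounds tested from 0.7 nM up to 77 uM against 2 nM enzyme with 80 uM 4-MU alpha-D-galactopyranoside. The 20 min room-temperature reaction is stopped with 1M NaOH/1M glycine, pH 10.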"}
{"smiles": "CCN1C[C@]2(C)CC[C@@H](O)[C@]34[C@@H]5CC6[C@@H](OC)C[C@@](O)([C@H]5[C@@H]6O)[C@@H](C[C@@H]23)[C@H]14", "outcome": "inactive"}
{"smiles": "C=CCN1C[C@@H](C)N([C@H](c2ccc(C(=O)N(CC)CC)cc2)c2cccc(OC)c2)C[C@H]1C", "outcome": "inactive"}
{"smiles": "CCCN1CCc2cccc3c2[C@@H]1Cc1ccc(O)c(O)c1-3", "outcome": "inactive"}
{"smiles": "NC(N)=Nc1ccc2[nH]c3c(c2c1)C[C@]1(O)[C@@H]2Cc4ccc(O)c5c4[C@]1(CCN2CC1CC1)[C@H]3O5", "outcome": "inactive"}
{"smiles": "C[C@H](N[C@@H](C)CCc1ccccc1)[C@H](O)c1ccc(O)cc1", "outcome": "inactive"}
{"smiles": "CCCC[N+]1(C)[C@@H]2CC(OC(=O)[C@@H](CO)c3ccccc3)C[C@H]1[C@H]1O[C@H]12", "note": "(stereo partly drawn)", "outcome": "inactive"}
{"smiles": "CC(C)(C)NC[C@H](O)c1ccccc1Cl", "outcome": "inactive"}
{"smiles": "C=CCN1CCc2cccc3c2[C@@H]1Cc1ccc(O)c(O)c1-3", "outcome": "inactive"}
